Records with an inconclusive call do not appear. Where a call stands in place of a potency, no number is given. Activity calls are given as the source filed them. The call rests on the fitted dose curve; in most records, active means well fitted curve in the direction sought with a large enough effect; inconclusive means small, poorly fitted or top-dose-only effect, or another doubt; inactive means no such curve, though single readings can be large; an effect the other way counts as inactive or inconclusive. *1 amine or outer side, *2 acyl side, *3 side chain or, on linkers, in order; H or OH if unused. Where a SMILES comes first, the peptide text is derived from it. Bridges are numbered along the chain shown (N, C = ends). X6 = O=C(CCC[*:2])[*:1]
Tests used:
[1] = P-glycoprotein substrates identified in KB-3-1 adenocarcinoma cell line, qHTS therapeutic library screen (AID 1346986); settings: KB-3-1 parental cells viability, CellTiter-Glo, 72 h; series mostly up to 44.5 µM; further: nearly all actives have a fitted effect of over 60% in size
How it was run: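 Resistance attributable to P-gp was assessed by comparing AC50 in KB-8-5-11 with parental KB-3-1 and by tariquidar reversal. Cells were exposed 72 h and viability read by CellTiter-Glo.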

[2] = P-glycoprotein substrates identified in KB-8-5-11 adenocarcinoma cell line, qHTS therapeutic library screen (AID 1346987); settings: KB-8-5-11 (P-gp overexpressing) viability, CellTiter-Glo, 72 h; series mostly up to 44.5 µM; further: nearly all actives have a fitted effect of over 65% in size
How it was run: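 KB-8-5-11, a colchicine-selected P-gp-overexpressing KB-3-1 subline, was grown without colchicine for the assay. Cells were seeded at 500 cells/well, dosed in concentration-response and incubated 72 h at 37 degree C, 5% CO2. Viability was read by CellTiter-Glo luminescence.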

With `C/C(=C\CCC(C(=O)O)C1CCC2(C)C3=C(CCC12C)C1(C)CCC(=O)C(C)(C)C1CC3)C(=O)O` (configuration not stated) the Potency [1] was “inactive” and the Potency [2] was “inactive”.

For `CC(/C=C/[C@]1(O)[C@@]2(C)CO[C@@]1(C)C[C@@H](O)C2)=C\C(=O)O[C@@H]1O[C@H](CO)[C@@H](O)[C@H](O)[C@H]1O`, the Potency [1] was “inactive” and the Potency [2] was “inactive”.

For `CC(=O)O[C@@H]1C[C@]2(C)[C@@]3(CCC4[C@@]5(C)CC[C@H](O[C@@H]6O[C@H](C(=O)O)[C@@H](O)[C@H](O[C@@H]7O[C@H](CO)[C@H](O)[C@H](O)[C@H]7O[C@@H]7O[C@@H](C)[C@H](O)[C@@H](O)[C@H]7O[C@@H]7OC[C@](O)(CO)[C@H]7O)[C@H]6O[C@@H]6O[C@H](CO)[C@H](O)[C@H](O)[C@H]6O)C(C)(C)C5CC[C@]42C)O[C@@H](O)[C@]12C3CC(C)(C)[C@@H](OC(=O)/C=C/c1ccc(O)c(O)c1)[C@@H]2OC(=O)/C=C/c1ccccc1` (some centres not stated), the outcome [1] was “inactive [at 9.29 µM]” and the outcome [2] was “inactive [at 9.29 µM]”.

In the case of `COc1ccc2c(c1)OC[C@]1(O)c3cc4c(cc3O[C@H]21)OCO4`, the Potency [1] is reported as “inactive” and the Potency [2] is reported as “inactive”.

In the case of `CC[C@H]1OC(=O)[C@H](C)[C@@H](O[C@H]2C[C@@](C)(OC)[C@@H](O)[C@H](C)O2)[C@H](C)[C@@H](O[C@@H]2O[C@H](C)C[C@H](N(C)C)[C@H]2O)[C@@](C)(O)C[C@@H](C)[C@@H]2N[C@@H](COCCOC)OC([C@H]2C)[C@]1(C)O`, the Potency [1] is reported as “inactive” and the Potency [2] is reported as “inactive”.

In the case of `C=CC(C)(C)C12CC3C(=O)NC(Cc4cnc[nH]4)C(=O)N3C1Nc1ccccc12` (configuration not stated), the Potency [1] is reported as “inactive” and the Potency [2] is reported as “inactive”.

For `CC[C@H](C)[C@@H]1NC(=O)[C@H](Cc2ccc(OC)cc2)NC(=O)CCCSC[C@@H](C(=O)N2CCC[C@H]2C(=O)N[C@@H](CC(C)C)C(=O)NCC(N)=O)NC(=O)[C@H](CC(N)=O)NC(=O)[C@H](CCC(N)=O)NC1=O` (Y(Me)IQNCPLG-NH2; linker N-5 via X6), the Potency [1] was “inactive” and the Potency [2] was “inactive”.

For `CC1OC(OC2C(CO)OC(OCC3OC(OC(=O)C45CCC(C)(C)CC4C4=CCC6C7(C)CCC(OC8OC(C(=O)O)C(O)C(OC9OC(CO)C(O)C(O)C9O)C8O)C(C)(C)C7CCC6(C)C4(C)CC5)C(O)C(O)C3O)C(O)C2O)C(O)C(O)C1O` (configuration not stated), the outcome [1] was “inactive [at 9.29 µM]” and the outcome [2] was “inactive [at 9.29 µM]”.

For `Nc1nonc1C(=Nc1ccc(F)c(Cl)c1)NO`, the Potency [1] was “inactive” and the Potency [2] was “inactive”.

With `C=C[C@H]1[C@H](O[C@@H]2O[C@H](CO[C@@H]3OC[C@](O)(CO)[C@H]3O)[C@@H](O)[C@H](O)[C@H]2O)OC=C2C(=O)OCC[C@H]21` the Potency [1] was “inactive” and the Potency [2] was “inactive”.

With `COc1cc(COC2OC(CO)C(O)C(O)C2O)cc(OC)c1O` (configuration not stated) the Potency [1] was “inactive” and the Potency [2] was “inactive”.

With `O=c1c2ccccc2nc2n1CCC2O` (configuration not stated) the Potency [1] was “inactive” and the Potency [2] was “inactive”.

In the case of `O=C(NC[C@H](O)CN1CCc2ccccc2C1)c1cc(NC2COC2)ncn1`, the Potency [1] is reported as “inactive” and the Potency [2] is reported as “inactive”.

In the case of `COc1cccc(-c2ccc([C@@H](Oc3cc(-c4ccc(C[C@H](N)C(=O)O)cc4)nc(N)n3)C(F)(F)F)cc2)c1`, the Potency [1] is reported as “inactive” and the Potency [2] is reported as “inactive”.

In the case of `CC1(C)CC[C@]2(C(=O)O[C@@H]3O[C@H](CO)[C@@H](O)[C@H](O)[C@H]3O)CC[C@]3(C)C(=CCC4[C@@]5(C)C[C@@H](O)[C@H](O)[C@@](C)(CO)C5CC[C@]43C)C2C1` (some centres not stated), the Potency [1] is reported as “inactive” and the Potency [2] is reported as “inactive”.

In the case of `Cc1onc(-c2ccccc2)c1C(=O)N[C@@H]1C(=O)N2[C@@H]1SC(C)(C)[C@@H]2C(=O)O`, the Potency [1] is reported as “inactive” and the Potency [2] is reported as “inactive”.

In the case of `O=C(OCc1cccc(O)c1O[C@@H]1O[C@H](CO)[C@@H](O)[C@H](O)[C@H]1O)C1(O)C(=O)C2C=CC1C1C=CC(=O)C(O)(C(=O)OCc3cccc(O)c3O[C@@H]3O[C@H](CO)[C@@H](O)[C@H](O)[C@H]3O)C21` (some centres not stated), the outcome [1] is reported as “inactive [at 9.29 µM]” and the outcome [2] is reported as “inactive [at 9.29 µM]”.

For `CC(=O)NCCCCn1c2c(c3ccccc31)C(=O)NCC2`, the Potency [1] was “inactive” and the Potency [2] was “inactive”.

In the case of `COc1ncc(-c2ccc3c(Nc4cc(Oc5cc(F)cc(F)c5)cc(C(=O)O)c4)c(S(=O)(=O)NC4CC4)cnc3c2)c(OC)n1`, the Potency [1] is reported as “inactive” and the Potency [2] is reported as “inactive”.

In the case of `CCn1c2ccccc2c2cc(CNC)ccc21`, the Potency [1] is reported as “inactive” and the Potency [2] is reported as “inactive”.

For `CC(=O)O[C@H]1C[C@@H]2[C@]3(CC[C@]4(C)[C@@H](C5(C)CCC(C(C)(C)O)O5)[C@@H](O)C[C@@]24C)C[C@@]32CC[C@H](O[C@@H]3OC[C@@H](O)[C@H](O)[C@H]3O)C(C)(C)[C@H]12` (some centres not stated), the Potency [1] was “inactive” and the Potency [2] was “inactive”.
